Source: PMC8384837, “Expanding the binding specificity for RNA recognition by a PUF domain”

The sequences below were run against PUM1 PUF domain R5-GRP (Homo sapiens, UniProt Q14671 828-1176, C1007G;Q1011P) (assay: yeast three-hybrid, YBZ-1, SC-Leu-His + 0.5 mM 3-AT, 4 days). Conditions: tags: N-Gal4 AD-HA kept; label: inside an RPR1-promoter hybrid RNA with tandem MS2 sites; ssRNA.
Outline: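 Sequencing with Illumina followed PCR amplification of the repeat regions from transformants grown four days on SC-Leu (input) or SC-Leu-His + 0.5 mM 3-AT (selection). The transformants were strain YBZ-1 with a LexA–MS2 coat fusion and a HIS3 reporter, carrying Pumilio-1 PUF domain libraries and matching RNA elements. The interaction score is the log change in variant frequency from input to selection, computed in log2 with a pseudocount of 1 for absent variants.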

Chain of PUM1 PUF domain R5-GRP (Q14671 828-1176 C1007G/Q1011P): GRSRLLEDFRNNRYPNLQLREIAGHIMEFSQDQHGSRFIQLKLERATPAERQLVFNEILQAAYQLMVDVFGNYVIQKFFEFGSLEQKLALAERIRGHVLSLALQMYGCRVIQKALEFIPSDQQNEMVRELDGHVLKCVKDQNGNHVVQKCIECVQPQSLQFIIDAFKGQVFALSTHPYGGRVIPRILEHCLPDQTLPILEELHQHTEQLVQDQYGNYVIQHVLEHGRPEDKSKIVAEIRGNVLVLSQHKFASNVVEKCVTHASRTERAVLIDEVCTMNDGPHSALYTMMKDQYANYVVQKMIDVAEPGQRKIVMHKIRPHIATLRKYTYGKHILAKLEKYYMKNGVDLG

Point of comparison: “GGCUAGAACUAGUGGAUCCCCCGGCGCCCGGCGGCUCGAGCCCGGGUAAGUGUAAAUAGUCUGCAUGCCGCCGGGCGCCAUGCCUGCAGGUCGACUCUAGAAAACAUG”, binding signal 2.96 log2 enrichment (interaction score). Against it:
- GGCUAGAACUAGUGGAUCCCCCGGCGCCCGGCGGCUCGAGCCCGGGUAAGUGUUAAUAGUCUGCAUGCCGCCGGGCGCCAUGCCUGCAGGUCGACUCUAGAAAACAUG — lower, 0.43 log2 enrichment (interaction score)
- GGCUAGAACUAGUGGAUCCCCCGGCGCCCGGCGGCUCGAGCCCGGGUAAGUGUGAAUAGUCUGCAUGCCGCCGGGCGCCAUGCCUGCAGGUCGACUCUAGAAAACAUG — lower, 1.44 log2 enrichment (interaction score)
